From article PMC8384837, “Expanding the binding specificity for RNA recognition by a PUF domain” come the findings set out here.

Residue numbers refer to the chain shown, from its start.

Holding throughout (test): yeast three-hybrid, YBZ-1, SC-Leu-His + 0.5 mM 3-AT, 4 days
Conditions in all cases: tags: N-Gal4 AD-HA kept; label: inside an RPR1-promoter hybrid RNA with tandem MS2 sites; ssRNA

One assay addresses PUM1 PUF domain R4-LHS (Homo sapiens, UniProt Q14671 828-1176, N971L;Q975S). The gist of the method:
(§1)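 Each repeat of the Pumilio-1 PUF domain was randomized at its three base-contacting residues, and these libraries were co-expressed from a centromeric plasmid with matching RNA elements in strain YBZ-1. After four days on SC-Leu (input) or SC-Leu-His + 0.5 mM 3-AT (selection), the repeat regions were PCR-amplified and Illumina-sequenced. The interaction score compares variant frequency between input and selection as a log change, computed in log2 with a pseudocount of 1 for absent variants.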

For the next assay, the target named is PUM1 PUF domain R8-MYW (Homo sapiens, UniProt Q14671 828-1176, N1122M;Q1126W). The gist of the method:
as §1

For another assay, the target named is PUM1 PUF domain R1-RMQ (Homo sapiens, UniProt Q14671 828-1176, S863R;R864M). In outline:
as §1

Another assay deals with PUM1 PUF domain R1-QCR (Homo sapiens, UniProt Q14671 828-1176, S863Q;R864C;Q867R). In outline:
as §1

In another assay the target is PUM1 PUF domain R1-SYK (Homo sapiens, UniProt Q14671 828-1176, R864Y;Q867K). The gist of the method:
as §1

The target of the next assay is T1, PUM1 PUF domain R6-TWV (Homo sapiens, UniProt Q14671 828-1176, N1043T;Y1044W;Q1047V).
T1 sequence: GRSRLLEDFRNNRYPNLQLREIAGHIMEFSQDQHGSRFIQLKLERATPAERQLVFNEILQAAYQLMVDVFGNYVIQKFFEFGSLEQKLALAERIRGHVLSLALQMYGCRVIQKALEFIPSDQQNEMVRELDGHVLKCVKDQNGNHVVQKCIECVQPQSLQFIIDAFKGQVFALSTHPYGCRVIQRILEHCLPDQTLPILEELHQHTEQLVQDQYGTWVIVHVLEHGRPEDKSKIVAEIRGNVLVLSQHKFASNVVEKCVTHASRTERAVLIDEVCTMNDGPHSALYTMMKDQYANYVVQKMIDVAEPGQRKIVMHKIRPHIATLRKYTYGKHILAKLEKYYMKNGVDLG
The gist of the method: as §1

A further assay has as its target T2, PUM1 PUF domain R6-NWL (Homo sapiens, UniProt Q14671 828-1176, Y1044W;Q1047L).
T2 sequence: T1 sequence with T216N, V220L
In outline:
as §1

The target in the next assay is PUM1 PUF domain R5-KGW (Homo sapiens, UniProt Q14671 828-1176, C1007K;R1008G;Q1011W). The gist of the method:
as §1

The next assay addresses PUM1 PUF domain R5-RYK (Homo sapiens, UniProt Q14671 828-1176, C1007R;R1008Y;Q1011K). The gist of the method:
as §1

In another assay the target is PUM1 PUF domain R5-RQN (Homo sapiens, UniProt Q14671 828-1176, C1007R;R1008Q;Q1011N). The gist of the method:
as §1

In the next assay the target is PUM1 PUF domain R5-SLH (Homo sapiens, UniProt Q14671 828-1176, C1007S;R1008L;Q1011H). In outline: as §1
For the next assay, the target named is T3, PUM1 PUF domain R6-HWW (Homo sapiens, UniProt Q14671 828-1176, N1043H;Y1044W;Q1047W).
T3 sequence: T1 sequence with T216H, V220W
The gist of the method: as §1

The target of another assay is PUM1 PUF domain R3-ERS (Homo sapiens, UniProt Q14671 828-1176, C935E;Q939S). The gist of the method: as §1
A further assay has as its target PUM1 PUF domain R2-VWW (Homo sapiens, UniProt Q14671 828-1176, N899V;Y900W;Q903W). In outline: as §1
In a further assay the target is PUM1 PUF domain R2-FWW (Homo sapiens, UniProt Q14671 828-1176, N899F;Y900W;Q903W). The gist of the method: as §1
The next assay deals with PUM1 PUF domain R7-RRN (Homo sapiens, UniProt Q14671 828-1176, S1079R;N1080R;E1083N). The gist of the method: as §1

On to “GGCUAGAACUAGUGGAUCCCCCGGCGCCCGGCGGCUCGAGCCCGGGUAAGUGUAUAUAGUCUGCAUGCCGCCGGGCGCCAUGCCUGCAGGUCGACUCUAGAAAACAUG”, for which, in the assay with PUM1 PUF domain R4-LHS, the binding signal is 3.86 log2 enrichment (interaction score).
For “GGCUAGAACUAGUGGAUCCCCCGGCGCCCGGCGGCUCGAGCCCGGGUAAGCGUAAAUAGUCUGCAUGCCGCCGGGCGCCAUGCCUGCAGGUCGACUCUAGAAAACAUG”, the binding signal in the assay with PUM1 PUF domain R8-MYW is 2.44 log2 enrichment (interaction score).
As for “GGCUAGAACUAGUGGAUCCCCCGGCGCCCGGCGGCUCGAGCCCGGGUAAGUGUAAAUCGUCUGCAUGCCGCCGGGCGCCAUGCCUGCAGGUCGACUCUAGAAAACAUG”, the binding signal with PUM1 PUF domain R1-RMQ was 5.34 log2 enrichment (interaction score); in the assay with PUM1 PUF domain R1-QCR it was 2.48 log2 enrichment (interaction score); with PUM1 PUF domain R1-SYK it was 2.72 log2 enrichment (interaction score).
Consider “GGCUAGAACUAGUGGAUCCCCCGGCGCCCGGCGGCUCGAGCCCGGGUAAGUGAAAAUAGUCUGCAUGCCGCCGGGCGCCAUGCCUGCAGGUCGACUCUAGAAAACAUG”, for which the binding signal is 2.6 log2 enrichment (interaction score) with PUM1 PUF domain R6-TWV and 2.34 log2 enrichment (interaction score) in the assay with PUM1 PUF domain R6-NWL.
In the case of “GGCUAGAACUAGUGGAUCCCCCGGCGCCCGGCGGCUCGAGCCCGGGUAAGUGUCAAUAGUCUGCAUGCCGCCGGGCGCCAUGCCUGCAGGUCGACUCUAGAAAACAUG”, the binding signal with PUM1 PUF domain R5-KGW was 3.14 log2 enrichment (interaction score); with PUM1 PUF domain R5-RYK, 4.4 log2 enrichment (interaction score); in the assay with PUM1 PUF domain R5-RQN, 4.58 log2 enrichment (interaction score).
Regarding “GGCUAGAACUAGUGGAUCCCCCGGCGCCCGGCGGCUCGAGCCCGGGUAAGUGUGAAUAGUCUGCAUGCCGCCGGGCGCCAUGCCUGCAGGUCGACUCUAGAAAACAUG”, the binding signal is 3.2 log2 enrichment (interaction score) with PUM1 PUF domain R5-SLH and 1.54 log2 enrichment (interaction score) in the assay with PUM1 PUF domain R5-RQN.
Take “GGCUAGAACUAGUGGAUCCCCCGGCGCCCGGCGGCUCGAGCCCGGGUAAGUGUAAAUAGUCUGCAUGCCGCCGGGCGCCAUGCCUGCAGGUCGACUCUAGAAAACAUG”: the binding signal is 3.8 log2 enrichment (interaction score) with PUM1 PUF domain R5-RYK, 4.93 log2 enrichment (interaction score) in the assay with PUM1 PUF domain R6-HWW and 5.32 log2 enrichment (interaction score) with PUM1 PUF domain R6-NWL.
With “GGCUAGAACUAGUGGAUCCCCCGGCGCCCGGCGGCUCGAGCCCGGGUAAGUGUAAGUAGUCUGCAUGCCGCCGGGCGCCAUGCCUGCAGGUCGACUCUAGAAAACAUG”, in the assay with PUM1 PUF domain R3-ERS, the binding signal was 2.54 log2 enrichment (interaction score).
For the sequence “GGCUAGAACUAGUGGAUCCCCCGGCGCCCGGCGGCUCGAGCCCGGGUAAGUGUAAAUUGUCUGCAUGCCGCCGGGCGCCAUGCCUGCAGGUCGACUCUAGAAAACAUG”, the binding signal in the assay with PUM1 PUF domain R1-QCR was 1.4 log2 enrichment (interaction score).
On to “GGCUAGAACUAGUGGAUCCCCCGGCGCCCGGCGGCUCGAGCCCGGGUAAGUGUAAAAAGUCUGCAUGCCGCCGGGCGCCAUGCCUGCAGGUCGACUCUAGAAAACAUG”, for which the binding signal with PUM1 PUF domain R2-VWW was 2.5 log2 enrichment (interaction score); with PUM1 PUF domain R2-FWW, 4.3 log2 enrichment (interaction score).
“GGCUAGAACUAGUGGAUCCCCCGGCGCCCGGCGGCUCGAGCCCGGGUAAGUUUAAAUAGUCUGCAUGCCGCCGGGCGCCAUGCCUGCAGGUCGACUCUAGAAAACAUG”: in the assay with PUM1 PUF domain R7-RRN, the binding signal is 4.89 log2 enrichment (interaction score).
In the case of “GGCUAGAACUAGUGGAUCCCCCGGCGCCCGGCGGCUCGAGCCCGGGUAAGUCUAAAUAGUCUGCAUGCCGCCGGGCGCCAUGCCUGCAGGUCGACUCUAGAAAACAUG”, in the assay with PUM1 PUF domain R7-RRN, the binding signal was 3.94 log2 enrichment (interaction score).
